An excerpt weighted towards active compounds, which were near 3.5% of everything screened.
FBW7 activator – activators of human E3 ligase FBW7; 650,000 compounds, 0.13% hits; Q969H0; AlphaScreen FBW7–phospho-cyclin E peptide binding, activator screen; normalized activity (activation), % at 26.1 µM; in the data active = normalized activity above about 1.9%;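 also: purified mutant Fbw7 with reduced substrate affinity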
TEAD-YAP block – TEAD-YAP interaction inhibition | HEK-TIYL cells, TEAD-Gal4/YAP UAS-luciferase luminescence | 640,000 compounds, 1.4% hits | inhibition, % at 9.12 µM; in the data active = inhibition above about 32%;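 also: 0% = median of test compound wells and 100% = reference inhibitor wells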
MITF primary – human MITF inhibition, primary screen. O75030. AlphaScreen MITF homodimerization, bead proximity signal. inhibition, % at 2.6 µM. 650,000 compounds, 0.91% hits; in the data active = inhibition above about 50%;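 also: 0% = vehicle wells with protein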
Target sequence (O75030 whole entry, looked up): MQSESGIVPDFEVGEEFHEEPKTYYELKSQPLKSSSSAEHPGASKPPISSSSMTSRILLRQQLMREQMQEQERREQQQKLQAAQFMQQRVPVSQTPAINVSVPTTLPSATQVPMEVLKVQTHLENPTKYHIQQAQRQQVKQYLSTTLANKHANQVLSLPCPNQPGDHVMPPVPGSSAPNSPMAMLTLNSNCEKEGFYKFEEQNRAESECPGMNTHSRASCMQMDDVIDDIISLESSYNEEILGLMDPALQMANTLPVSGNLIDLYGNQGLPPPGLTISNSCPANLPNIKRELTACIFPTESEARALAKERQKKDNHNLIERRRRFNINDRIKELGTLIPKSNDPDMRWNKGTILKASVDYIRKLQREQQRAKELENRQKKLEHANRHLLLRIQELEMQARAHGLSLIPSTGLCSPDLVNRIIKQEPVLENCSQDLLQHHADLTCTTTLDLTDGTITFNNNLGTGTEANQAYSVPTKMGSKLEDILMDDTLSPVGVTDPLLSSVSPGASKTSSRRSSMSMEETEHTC
GPR151 activ – activates the human receptor GPR151; Q8TDV0; PathHunter beta-arrestin GPR151 cells, luminescence; activation, % at 11.2 µM; 650,000 compounds, 1% hits; in the data active = activation above about 4.9%;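 also: 0% = median of compound wells and 100% = cells with positive control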
GPR151 confirm – human GPR151 activation, confirmation screen. shares compounds with GPR151 activ. 6,700 tested, under 10 active. GPR151 PathHunter beta-arrestin cells, luminescence, 90 min; % of EA-reagent control over plate median. AID 1508609. activation, % at 11.2 µM;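 active = mean percent activation across replicates above the confirmation screen cutoff of 4.91%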
GPR119 ag – activates human GPR119 in a GPR151 counter-screen; activation, % at 11.2 µM; GPR119 PathHunter beta-arrestin cells, luminescence, 90 min; 0 = compound-well median, 100 = enzyme-acceptor control; 6,700 compounds, 0.3% hits; shares compounds with GPR151 activ;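 active = mean percent activation in the counterscreen above 29.09%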;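 also: counterscreen on off-target GPR119 to flag nonselective hits from the GPR151 activator screen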
The depositor's hits bear a star; . = not tested or not shown; ! = not confirmed by another sample.

SMILES	FBW7 activator	TEAD-YAP block	MITF primary	GPR151 activ	GPR151 confirm	GPR119 ag
Cn1c2c(c(=O)n(C)c1=O)C(c1ccccc1Cl)CC(=O)N2 (stereo not given)	0	5	10	8.6*	0	10
COc1cc(NC(=O)c2ccnc(Nc3ncccn3)c2)cc(OC)c1OC	0	-1	15	-2	.	.
CN1CCN(Cc2ccc(-c3ccccc3Cl)o2)CC1CCO (stereo not given)	0	-12	-1	14*	0	4
Cc1cc(C)c(S(=O)(=O)N2CCN(C)CC2)cc1C	0	11	5	0	.	.
CCCN(CCC)CCc1cccc2c1CC(=O)N2	0	-4	-9	12*!	0	-9
Cc1ccc(OCc2ccc(C(=O)NNC(=S)NCC3CCCO3)o2)c([N+](=O)[O-])c1 (stereo not given)	0	3	20	5.8*	1	-1
CCOC(=O)C(N)CSC1CC(=O)N(c2ccc(OC)cc2)C1=O (stereo not given)	0	-9	3	0	.	.
CC(C)(C)Nc1nc(Cl)nc(NCc2ccco2)n1	0	-2	14	1	.	.
CC(C)N(CCNc1nc(NCCN2CCOCC2)nc2c1ncn2Cc1ccc(C(F)(F)F)cc1)C(C)C	0	-1	0	6.4*	0	-3
CCc1ccc(NC(=O)C(=O)NCC(C)O)cc1 (stereo not given)	0	-35	10	-1	.	.
N#CC1=C(SCC(=O)Nc2cccc(Br)c2)NC(=O)CC1c1cccs1 (stereo not given)	0	-4	-16	0	.	.
O=C(CCCn1sc2ccccc2c1=O)NCc1cccc(Br)c1	0	-3	8	0	.	.
CCN1CCN(CCCOc2ccc(OC)cc2)CC1	0	-3	29	1	.	.
COc1ccc(C(=O)NCCc2sc(-c3ccccc3)nc2C)cc1	0	-5	-7	5.2*	0	1
O=C(c1ccco1)N1CCc2ccc(NC(=O)C3(c4ccccc4)CCOCC3)cc21	0	-4	-9	8.4*	0	-5
C=CCOc1ccc(/C(O)=C2/C(=O)C(=O)N(CCN(C)C)C2c2ccc(Cl)cc2)cc1C (stereo not given)	0	3	19	1	.	.
Cc1sc2nc(Cc3ccccc3)n(C3CCN(CC(N)=O)CC3)c(=O)c2c1C	0	0	5	6.1*	1	-8
CC(C)CCNC(=O)NC(=O)COC(=O)c1cc2ccccc2oc1=O	0	-4	19	12*	0	5
CC(C)c1ccc(NC(=O)c2ccc(N)cc2)c(N)c1	0	-50	-3	5.8*	0	-11
COc1ccc(CN2CCc3cc(OC)c(OC)cc3C2)cc1	1	0	18	-1	.	.
Oc1ccccc1-c1cc(-c2ccc(F)cc2)no1	0	-22	7	-4	.	.
CC(C)N(CCNc1ncnc2nc(Nc3ccccc3)[nH]c12)C(C)C	0	-7	5	-2	.	.
CCC(C)N(C(=O)c1csnn1)C(C(=O)NCc1ccc(F)cc1)c1ccco1 (stereo not given)	1	-11	-5	7.2*	1	4
COc1ccc(Nc2nc(-c3c[nH]c4ccccc34)cs2)cc1	0	-15	16	5.4*	0	-3
Cc1cccc(-c2nc(Nc3cc(Cl)ccc3C)c3ccccc3n2)c1	1	6	11	1	.	.
SMILES	FBW7 activator	TEAD-YAP block	MITF primary	GPR151 activ	GPR151 confirm	GPR119 ag
Cc1ccc(NC(=O)c2cnc(N3CCN(c4ccccn4)CC3)c3ccccc23)cc1F	0	12	2	10*	-1	-14
COc1ccc(Nc2nccc(NCc3cccc(C(F)(F)F)c3)n2)cn1	0	9	-13	0	.	.
COc1cc(/C=C2\SC(=S)NC2=O)ccc1OS(=O)(=O)c1ccccc1	0	18	11	7.9*	0	6
COc1cccc(NC(=O)CSc2nnc(-c3ccncc3)n2-c2ccccc2C)c1	0	14	-23	0	.	.
O=C1CCC(c2ccccc2)=NN1c1ccccn1	0	-11	10	1	.	.
Cc1nn(C)cc1C(=O)N1CCc2c(nc(N3CCC(C)CC3)[nH]c2=O)C1	0	-12	-8	1	.	.
COc1cccc(NC(=O)CN(C)CC(=O)Nc2ccccc2-c2ccccc2)c1	0	-8	46	5.7*	-1	-10
COC(CNC(=O)CCCn1c(=S)[nH]c2ccsc2c1=O)OC	0	4	3	1	.	.
COc1cccc2cc(C(=O)Nc3ccccc3[N+](=O)[O-])c(=O)oc12	0	-17	11	13*	0	13
CCCCc1ccc(C2=N/C(=C\c3ccccc3OCC)C(=O)O2)cc1	0	0	-7	2	.	.
Cc1ccc(C(=O)c2oc3ccc(NC(=O)c4ccco4)cc3c2C)cc1	0	15	9	7.8*	0	-5
COc1ccc(C2CC(c3c(-c4ccccc4)c4cc(Br)ccc4[nH]c3=O)=NO2)cc1 (stereo not given)	0	1	-11	8.4*	0	-7
CCSc1sc(CC)cc1C1C(C#N)=C(N)N(N(C)C)C2=C1C(=O)CC(C)(C)C2 (stereo not given)	0	-4	7	5.5*	1	0
c1ccc(-c2cnc3ccc(NC4CCOCC4)nn23)cc1	-1	23	-5	0	.	.
CCOc1ccc(C(=O)Nc2ccccc2N2CCCC2)cc1	0	-14	-1	-1	.	.
CC1=NOC(=O)/C1=C\c1ccc(-c2ccc(Cl)c(C(=O)O)c2)o1	0	-1	15	0	.	.
C=CCNC(=O)CN1CCC(O)(c2cccnc2)CC1	0	-8	-12	6.2*	-1	-3
CC1(C)C=CN(Cc2cc([N+](=O)[O-])ccc2O)c2ccccc21	0	13	4	1	.	.
COc1ccc(S(=O)(=O)Nc2ccc(I)cc2)cc1C	0	4	2	6.8*	0	-8
COc1ccc(-c2nc3ccc(C(=O)NC4CCCCCCC4)cc3nc2-c2ccc(OC)cc2)cc1	0	2	-7	0	.	.
CNC(=O)c1ncccc1Nc1cc(Nc2ccc3c(c2)CC(=O)N3)ncc1C(F)(F)F	1	7	0	0	.	.
O=C(c1cc(Cl)ccc1Cl)N(CCn1cccn1)c1nc2c(F)cccc2s1	0	-8	0	6.1*	0	0
COc1ccc(-c2noc(CN3CCCN(c4ccc(F)cc4)CC3)n2)c(OC)c1OC	0	-16	6	0	.	.
CC(NC(=O)Nc1ccc(F)cc1F)c1ccc2c(c1)OCO2 (stereo not given)	0	-5	7	7.2*	1	0
COCCN(Cc1ccccn1)C(Cc1ccccc1)C1CCN(Cc2cnn(C)c2)CC1 (stereo not given)	0	-2	-2	-1	.	.
CCOC(=O)c1ccc(NC(=S)NNC(=O)Cc2cccn2C)cc1	0	3	10	10*	1	7
